Tau ThT inhib: qHTS for Inhibitors of Tau Fibril Formation, Thioflavin T Binding. recombinant tau K18 P301L, heparin-induced fibrillization, ThT fluorescence. Potency, µM (series often up to 57.4 µM), without a hit: at the highest dose activity, negative = inhibition, hits mostly inhibitors. 270,000 tested, 2.1% active; also: potency is read from the fitted curve at half-maximal effect; nearly all actives have a fitted effect of over 55% in size
Target sequence (P10636 561-689 P618L limits assumed): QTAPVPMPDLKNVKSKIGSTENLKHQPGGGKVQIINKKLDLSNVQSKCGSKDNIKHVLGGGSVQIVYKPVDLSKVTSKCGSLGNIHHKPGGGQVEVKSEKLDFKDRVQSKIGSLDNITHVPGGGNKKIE
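Aggregation was driven by heparin (20 uM final) acting on recombinant tau […] bearing P301L in 100 mM sodium acetate pH 7; fibrils were detected with Thioflavin T.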
G9a block: qHTS Assay for Inhibitors of Histone Lysine Methyltransferase G9a | G9a H3K9 monomethylation, AlphaScreen, 2 h | Potency, µM (highest dose often 102 µM), for inactives: top-dose activity, negative = inhibition, actives largely listed as inhibitors | AID 504332, 2011 | 350,000 tested, 8.8% active; also: potency is read from the fitted curve at half-maximal effect; nearly all actives have a fitted effect of over 75% in size
Target sequence (Q96KQ7 913-1193 limits assumed): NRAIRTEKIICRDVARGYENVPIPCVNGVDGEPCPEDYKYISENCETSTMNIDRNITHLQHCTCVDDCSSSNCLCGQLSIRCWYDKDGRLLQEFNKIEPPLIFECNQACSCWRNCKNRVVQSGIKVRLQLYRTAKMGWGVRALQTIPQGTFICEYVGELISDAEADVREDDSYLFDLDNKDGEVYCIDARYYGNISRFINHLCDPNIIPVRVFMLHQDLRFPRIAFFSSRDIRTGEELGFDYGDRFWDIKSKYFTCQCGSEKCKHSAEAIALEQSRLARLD
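Using a bead-based AlphaScreen, monomethylated H3K9 product from 2 h room-temperature reactions (G9a 20 nM, peptide 500 nM, SAM 20 uM) was detected with 0.5 ug/mL rabbit anti-H3K9me1 antibody.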
Tau fibril FP: qHTS for Inhibitors of Tau Fibril Formation, Fluorescence Polarization | 280,000 tested, 0.39% active | K18 P301L tau heparin fibrillization, Alexa594 FP, 6 h | Potency, µM (top dose mostly 57.7 µM), inactives show top-dose activity, negative = inhibition, hits mostly inhibitors | AID 1468, 2008; also: potency is read from the fitted curve at half-maximal effect; nearly all actives have a fitted effect of over 55% in size
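Human K18 P301L fragment (15 uM unlabeled plus 0.24 uM Alexa 594-labeled) in 100 mM sodium acetate pH 7 with compound, aggregation induced by 20 uM heparin for 6 hr at 37 C. ThT (30 uM) added for 1 hr, then Alexa 594 FP read.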
FBPA coupling cs: qHTS Assay for Inhibitors of Fructose-1,6-bisphosphate Aldolase from Giardia Lamblia: Coupling assay counterscreen; coupling enzyme system counterscreen, AmpLite Red fluorescence; AID 2472, 2010; activity change, negative = inhibition, % at 58.2 µM, hits read low; 290,000 tested, 0.67% active; in the data active = activity change below about -30%
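Activity here indicates interference with the coupling reaction, not aldolase inhibition. Compounds at 57.5 uM final met coupling enzymes for 10 min at RT; substrate and AmpLite Red detection followed, with a 525/598 nm fluorescence read after 20 min.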
Sfp inh: qHTS Assay for Inhibitors of Bacillus subtilis Sfp phosphopantetheinyl transferase (PPTase). 4'-phosphopantetheinyl transferase ffp (Bacillus subtilis), Q9F4F7. Potency, µM, for inactives: largest response in the series, negative = inhibition, hits mostly inhibitors. AID 1490, 2009. 310,000 tested, 3.5% active. Biochemical Sfp PPTase activity, qHTS;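 also: the enzyme is Sfp with the accession as filed and its product quenches rhodamine fluorescence; potency is read from the fitted curve at half-maximal effect; 0% = enzyme reaction without inhibitor and -100% = no enzyme wells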
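Step 1, compound plus 15 nM Sfp-PPTase, 15 min, room temperature. Step 2, add rhodamine-CoA (5 uM) and BHQ-2-YbbR (12.5 uM). Step 3, read 525/598 nm fluorescence at 0 and 30 min.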
Tau fluor counter: Counterscreen qHTS for Inhibitors of Tau Fibril Formation, Fluorescence Polarization; Potency, µM (series often up to 57.7 µM), for inactives: at the highest dose activity change, negative = decrease; 280,000 tested, 0.93% active; tau K18 P301L Alexa594 fluorescence, heparin fibrillization; AID 1463, 2008; also: potency is read from the fitted curve at half-maximal effect; nearly all actives have a fitted effect of over 55% in size
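Human tau K18 P301L (15 uM unlabeled, 0.24 uM Alexa 594-labeled) in 100 mM sodium acetate pH 7 with 20 uM heparin, 6 hr at 37 C. ThT 30 uM added, 1 hr ambient; Alexa 594 FP and total fluorescence read at 555/632 nm.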
Active calls of the source: *; ? = inconclusive; / = not tested or not shown; [ ] = another dose, or the depositor's remark. Compounds with a hit are over-represented: about 11% of the library has one in this group of screens. Unless noted, calls follow the shape of the dose curve; as a rule, active = well fitted curve in the direction sought with a large enough effect; inconclusive = small, poorly fitted or top-dose-only effect, or another doubt; inactive = no such curve, though single readings can be large; an effect the other way counts as inactive or inconclusive. Unless noted, % is scaled to controls: 0 for no effect and ±100 for the full control effect.

SMILES	Tau ThT inhib	G9a block	Tau fibril FP	FBPA coupling cs	Sfp inh	Tau fluor counter
COc1ccc(CN2CCNC(=O)C2CC(=O)N(C)Cc2nccs2)cc1OC (centres undefined)	/	/	/	-4	-13%	/
O=C1OCC(c2ccccc2)=C1c1ccccc1	/	-6%[59 µM]	/	-3	10%	/
CC1CCN(c2ccc(/C=N/n3nnnc3N)cc2[N+](=O)[O-])CC1	?	0%	-9%	0	11%	-18%
COc1ccc(CNc2cc(-c3ccccc3C)ncn2)c(OC)c1	/	-2%[0.501 µM]	/	-1	-28%	/
CCOc1ccc2[nH]c3c(c2c1)CNCC3	/	71µM*	/	-2	8%	/
C=CCNc1nc2ccccc2nc1NS(=O)(=O)c1ccc(Br)cc1	/	-7%	/	9	19%	/
c1ccc2c(c1)SCc1c-2[nH]c2ccccc12	/	/	/	-9	?	/
COC(=O)c1cccc(NC(=O)CSc2nc(O)c(-c3ccccc3)c(=O)[nH]2)c1	?	71µM*	-2%	8	16%	-5%
C=CCn1c(C)cc(C(=O)COC(=O)c2ccc3c(c2)NC(=O)CS3)c1C	?	20µM*	?	-3	56µM*	-20%
CC1(C(=O)O)NCCc2cc(O)c(O)cc21 (centres undefined)	20µM*	18µM*	?	/	56µM*	-16%
Nc1cc(N)nc(SCC(=O)c2ccc3c(c2)NC(=O)CO3)n1	-18%	35µM*	-7%	0	-48%	-6%
CCc1cc(=O)oc2c(C)c3c(cc12)CN(CCc1ccccc1)CO3	-15%	-4%[59 µM]	3%	/	/	-10%
NNC(=O)c1cc(-c2ccccc2)sc1N	7.9µM*	?	4%	-2	-11%	?
O=C(CCNS(=O)(=O)c1ccc(Cl)cc1)N1CCCCCC1	/	14%	/	/	19%	/
Cc1cccc(C)c1OCC(=O)NC1CC1	/	60%	/	/	50µM*	/
O=C(NCCn1cc(SCc2ccccc2Cl)c2ccccc21)c1cccs1	-26%	12%[59 µM]	?	/	/	3.2µM*[quencher]
NC(C(=O)O)c1cccc(O)c1 (centres undefined)	10%	43%[59 µM]	-1%	/	5%	-3%
CCCc1nc2ccccc2c(C(=O)OCC(=O)NCc2ccco2)c1CC	-14%	?	5%	5	0%	-19%
COc1cc2c(cc1OC)CN(C(=O)C1CCC(=O)N(CCCN3CCOCC3)C1)CC2 (centres undefined)	/	/	/	-3	7%	/
Cn1ccnc1SCC(=O)c1ccc(OC(F)F)cc1	/	?	/	0	10%	/
N#Cc1cccc(NC(=O)CSc2ccc3c4c(cccc24)C(=O)c2ccccc2-3)c1	?	?	-14%	-1	11%	?
CCOc1ccc(S(=O)(=O)N/N=C2/CC(c3ccccc3)Oc3ccccc32)cc1 (centres undefined)	-6%	7.9µM*	-2%	3	14%	-29%
Cc1ccc(CN(C)c2nc(-c3cccnc3)nc3ccccc23)o1	/	40µM*	/	0	0%	/
N#Cc1nc(-c2ccc(OCc3ccccc3)cc2)oc1N1CCC(C(N)=O)CC1	-10%	8%[2.33 µM]	-5%	3	-20%	-19%
Nc1nc(CSCc2ccccc2)nc(N2CCOCC2)n1	2%	-20%[59 µM]	-9%	-1	28µM*	-12%
SMILES	Tau ThT inhib	G9a block	Tau fibril FP	FBPA coupling cs	Sfp inh	Tau fluor counter
Cc1ccc(-c2cc(C(=O)N3CCN(c4ncccn4)CC3)c3ccccc3n2)cc1	-15%	45µM*	-14%	-1	-20%	-19%
O=[N+]([O-])/C=C\c1ccc(N2CCCC2)c(F)c1	16µM*	8%[59 µM]	-8%	1	?	?
Cc1ccc(-c2nc(S(=O)(=O)c3ccc(C)cc3)c(SCC(=O)c3ccccc3)o2)cc1	-13%	?	-15%	/	/	?
COc1cc(/C=N/NC(=O)c2ccc(-c3ccccc3)cc2)cc(OC)c1OC	?	-48%	-17%	2	?	?
COc1ccc(C(=O)NCC(c2ccc(N(C)C)cc2)N2CCCC2)cc1 (centres undefined)	?	?	-2%	/	/	-3%
CCc1nnc(NC(=O)CSc2nc(-c3ccc(F)cc3)cc(-c3ccccc3)c2C#N)s1	-4%	3.2µM*	-8%	3	32µM*	-9%
CCOc1ccc(C2NC(=O)C(C#N)=C(S)N2c2cccc(C)c2)cc1OC (centres undefined)	32µM*	?	?	6	?	-25%
CCCNC(=S)NCCN1CCCCC1	1%	8.9µM*	0%	-2	?	-2%
O=C(CC1Nc2ccccc2NC1=O)Nc1cc(Cl)cc(Cl)c1 (centres undefined)	?	-1%[12.7 µM]	8%	-2	20%	14µM*[quencher]
Cc1cc(C)n2c(SCC(=O)NCc3ccc4c(c3)OCO4)nnc2n1	/	11µM*	1%	-1	71µM*	-10%
C/C(Cn1nnc([N+](=O)[O-])n1)=N\NC(=O)c1ccc(Cl)c(Cl)c1	?	21%[59 µM]	-2%	-43*	-3%	-9%
CSCC[C@H](NC(=O)[C@H](Cc1c[nH]c2ccccc12)NC(=O)CCNC(=O)OC(C)(C)C)C(=O)N[C@@H](CC(=O)O)C(=O)N[C@@H](Cc1ccccc1)C(N)=O	/	/	/	1	-9%	/

Bioassay records as filed in PubChem BioAssay.
